# Article PMC7862700, “An all-to-all approach to the identification of sequence-specific readers for epigenetic DNA modifications on cytosine”
# Tests used:
# Assay in all cases: DAPPL (digital affinity profiling via proximity ligation, sequencing); 10 mM Tris-HCl pH 7.5, 50 mM NaCl, 1 mM DTT, 4% glycerol, room temperature, 30 min; GST-TFs on glutathione beads, 16-mer random dsDNA library, 0.1% formaldehyde crosslink after washing; high values mean tight binding
# Details in all cases: protein: recombinant; tags: N-terminal GST; dsDNA, one strand shown
# [1] = target: T1, FLI1 (Homo sapiens, UniProt Q01543 1-452)
# T1 sequence: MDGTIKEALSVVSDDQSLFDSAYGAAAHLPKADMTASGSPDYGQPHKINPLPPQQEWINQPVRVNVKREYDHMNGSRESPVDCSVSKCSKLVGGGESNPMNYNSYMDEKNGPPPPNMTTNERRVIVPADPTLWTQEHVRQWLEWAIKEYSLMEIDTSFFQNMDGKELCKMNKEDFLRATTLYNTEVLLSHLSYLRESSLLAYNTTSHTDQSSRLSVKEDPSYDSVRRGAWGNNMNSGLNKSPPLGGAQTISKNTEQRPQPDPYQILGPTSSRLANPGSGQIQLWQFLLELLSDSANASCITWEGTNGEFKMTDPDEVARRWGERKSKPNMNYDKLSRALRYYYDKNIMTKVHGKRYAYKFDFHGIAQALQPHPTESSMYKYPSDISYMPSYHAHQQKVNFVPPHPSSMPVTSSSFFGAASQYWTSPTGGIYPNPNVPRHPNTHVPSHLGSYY
# Summary of the method: (§1)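 Each value of binding signal is a hexamer's read frequency for a factor divided by the same hexamer's frequency in the tag-only sample. Barcoded, bead-captured GST fusions of human transcription factors made in yeast were pooled with that sample and incubated with 200 nmole of a random double-stranded 16-mer DNA library in Tris/NaCl/DTT/glycerol buffer at room temperature for 30 min. Washing, 0.1% formaldehyde crosslinking, proximity ligation, PCR and Illumina NextSeq500 sequencing followed.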
# [2] = target: T2, ELK1 (Homo sapiens, UniProt P19419 1-428)
# T2 sequence: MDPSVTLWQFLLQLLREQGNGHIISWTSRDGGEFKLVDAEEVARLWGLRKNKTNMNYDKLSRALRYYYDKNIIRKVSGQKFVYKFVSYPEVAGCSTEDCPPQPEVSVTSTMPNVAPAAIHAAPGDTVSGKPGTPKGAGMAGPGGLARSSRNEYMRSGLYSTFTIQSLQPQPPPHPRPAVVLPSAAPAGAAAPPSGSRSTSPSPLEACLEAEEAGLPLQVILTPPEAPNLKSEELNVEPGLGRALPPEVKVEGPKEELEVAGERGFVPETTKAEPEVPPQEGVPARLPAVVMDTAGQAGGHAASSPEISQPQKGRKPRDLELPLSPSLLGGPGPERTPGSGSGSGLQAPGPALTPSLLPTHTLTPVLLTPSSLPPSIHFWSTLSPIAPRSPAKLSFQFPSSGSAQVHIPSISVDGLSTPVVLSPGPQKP
# Summary of the method: as §1
# [3] = target: T3, GABPA (Homo sapiens, UniProt Q06546 1-454)
# T3 sequence: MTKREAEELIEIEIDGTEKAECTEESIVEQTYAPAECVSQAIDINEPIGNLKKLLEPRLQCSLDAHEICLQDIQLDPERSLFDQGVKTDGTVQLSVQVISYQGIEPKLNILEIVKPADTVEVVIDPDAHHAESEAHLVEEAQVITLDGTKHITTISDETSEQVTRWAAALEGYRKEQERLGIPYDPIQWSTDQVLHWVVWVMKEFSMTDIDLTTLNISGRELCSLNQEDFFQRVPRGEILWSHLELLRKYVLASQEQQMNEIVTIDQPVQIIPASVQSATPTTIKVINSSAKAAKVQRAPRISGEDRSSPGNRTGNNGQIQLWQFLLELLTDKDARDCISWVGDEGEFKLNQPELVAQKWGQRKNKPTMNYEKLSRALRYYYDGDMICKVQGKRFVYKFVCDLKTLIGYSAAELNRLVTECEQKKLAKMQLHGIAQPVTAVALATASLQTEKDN
# Summary of the method: as §1
# [4] = target: T4, ERG (Homo sapiens, UniProt P11308 1-479)
# T4 sequence: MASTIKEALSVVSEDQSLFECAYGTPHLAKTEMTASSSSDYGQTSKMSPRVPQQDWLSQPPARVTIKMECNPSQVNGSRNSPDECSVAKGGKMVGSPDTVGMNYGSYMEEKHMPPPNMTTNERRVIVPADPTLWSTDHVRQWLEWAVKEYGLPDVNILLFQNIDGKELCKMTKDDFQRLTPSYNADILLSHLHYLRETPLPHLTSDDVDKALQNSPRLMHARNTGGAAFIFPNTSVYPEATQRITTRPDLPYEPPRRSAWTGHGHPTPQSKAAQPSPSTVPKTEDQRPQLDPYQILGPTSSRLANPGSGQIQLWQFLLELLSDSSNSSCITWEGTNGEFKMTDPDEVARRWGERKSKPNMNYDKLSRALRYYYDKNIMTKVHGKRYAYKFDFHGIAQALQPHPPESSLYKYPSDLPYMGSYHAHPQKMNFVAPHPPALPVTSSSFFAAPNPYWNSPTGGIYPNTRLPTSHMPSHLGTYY
# Summary of the method: as §1
# [5] = target: ELF1 (Homo sapiens, UniProt P32519 1-619)
# Sequence of ELF1 (P32519 whole entry): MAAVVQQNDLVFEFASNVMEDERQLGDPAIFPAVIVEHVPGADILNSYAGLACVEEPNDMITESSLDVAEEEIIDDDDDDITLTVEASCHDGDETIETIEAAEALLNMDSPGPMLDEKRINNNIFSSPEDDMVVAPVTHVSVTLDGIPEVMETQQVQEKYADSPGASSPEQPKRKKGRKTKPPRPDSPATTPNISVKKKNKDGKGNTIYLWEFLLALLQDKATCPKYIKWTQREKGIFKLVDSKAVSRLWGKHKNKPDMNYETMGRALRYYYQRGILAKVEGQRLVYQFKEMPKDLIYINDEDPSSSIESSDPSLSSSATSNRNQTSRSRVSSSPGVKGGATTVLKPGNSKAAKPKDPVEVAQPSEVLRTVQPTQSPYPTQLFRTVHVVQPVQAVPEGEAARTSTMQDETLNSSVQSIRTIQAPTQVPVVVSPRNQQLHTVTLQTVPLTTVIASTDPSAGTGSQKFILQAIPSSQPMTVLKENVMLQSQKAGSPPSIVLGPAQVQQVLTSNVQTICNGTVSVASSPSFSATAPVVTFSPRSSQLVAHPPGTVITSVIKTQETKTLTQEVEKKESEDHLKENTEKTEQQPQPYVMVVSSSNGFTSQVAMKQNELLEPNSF
# Summary of the method: as §1
# [6] = target: T5, EHF (Homo sapiens, UniProt Q9NZC4 1-300)
# T5 sequence: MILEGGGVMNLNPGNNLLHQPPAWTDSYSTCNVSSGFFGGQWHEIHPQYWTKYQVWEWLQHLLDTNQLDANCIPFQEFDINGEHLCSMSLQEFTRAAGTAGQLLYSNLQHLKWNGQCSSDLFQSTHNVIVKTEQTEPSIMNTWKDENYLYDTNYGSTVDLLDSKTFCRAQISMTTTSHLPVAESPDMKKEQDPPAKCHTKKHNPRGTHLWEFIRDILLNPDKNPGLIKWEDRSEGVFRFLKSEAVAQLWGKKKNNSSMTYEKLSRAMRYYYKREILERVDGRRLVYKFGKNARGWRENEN
# Summary of the method: as §1
# [7] = target: SPI1 (Homo sapiens, UniProt P17947 1-270)
# Summary of the method: as §1
# [8] = target: SPIB (Homo sapiens, UniProt Q01892 1-262)
# Sequence of SPIB (Q01892 whole entry): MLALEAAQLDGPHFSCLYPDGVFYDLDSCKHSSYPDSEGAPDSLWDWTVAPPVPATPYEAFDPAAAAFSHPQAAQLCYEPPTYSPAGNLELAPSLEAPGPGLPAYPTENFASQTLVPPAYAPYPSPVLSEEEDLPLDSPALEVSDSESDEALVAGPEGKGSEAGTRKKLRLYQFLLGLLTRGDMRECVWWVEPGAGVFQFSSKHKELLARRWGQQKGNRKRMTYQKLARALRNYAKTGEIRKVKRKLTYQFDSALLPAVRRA
# Summary of the method: as §1
# [9] = target: T6, ELK3 (Homo sapiens, UniProt P41970 1-407)
# T6 sequence: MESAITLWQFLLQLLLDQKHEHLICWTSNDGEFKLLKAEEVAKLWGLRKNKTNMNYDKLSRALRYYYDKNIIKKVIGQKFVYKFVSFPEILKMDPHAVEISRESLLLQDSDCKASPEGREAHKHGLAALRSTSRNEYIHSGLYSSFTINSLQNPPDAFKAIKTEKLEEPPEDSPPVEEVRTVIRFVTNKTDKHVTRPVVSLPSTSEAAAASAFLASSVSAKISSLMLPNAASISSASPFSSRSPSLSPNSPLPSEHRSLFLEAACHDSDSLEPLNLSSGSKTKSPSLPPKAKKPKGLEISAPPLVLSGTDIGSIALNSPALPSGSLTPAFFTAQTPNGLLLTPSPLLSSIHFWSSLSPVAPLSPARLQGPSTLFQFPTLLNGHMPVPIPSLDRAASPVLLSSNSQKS
# Summary of the method: as §1
Sequence,binding signal [1],binding signal [2],binding signal [3],binding signal [4],binding signal [5],binding signal [6],binding signal [7],binding signal [8],binding signal [9]
ATCTCG,"1.41 fold enrichment (6-mer frequency, TF over GST control)","1.27 fold enrichment (6-mer frequency, TF over GST control)","1.42 fold enrichment (6-mer frequency, TF over GST control)","1.23 fold enrichment (6-mer frequency, TF over GST control)","1.39 fold enrichment (6-mer frequency, TF over GST control)","1.34 fold enrichment (6-mer frequency, TF over GST control)","1.37 fold enrichment (6-mer frequency, TF over GST control)","1.26 fold enrichment (6-mer frequency, TF over GST control)","1.26 fold enrichment (6-mer frequency, TF over GST control)"
TTATAT,"1.26 fold enrichment (6-mer frequency, TF over GST control)","1.42 fold enrichment (6-mer frequency, TF over GST control)","1.39 fold enrichment (6-mer frequency, TF over GST control)","1.4 fold enrichment (6-mer frequency, TF over GST control)","1.34 fold enrichment (6-mer frequency, TF over GST control)","1.41 fold enrichment (6-mer frequency, TF over GST control)","1.32 fold enrichment (6-mer frequency, TF over GST control)","1.51 fold enrichment (6-mer frequency, TF over GST control)","1.18 fold enrichment (6-mer frequency, TF over GST control)"
TATTGG,"1.12 fold enrichment (6-mer frequency, TF over GST control)","1.14 fold enrichment (6-mer frequency, TF over GST control)","1.22 fold enrichment (6-mer frequency, TF over GST control)","1.15 fold enrichment (6-mer frequency, TF over GST control)","1.22 fold enrichment (6-mer frequency, TF over GST control)","1.26 fold enrichment (6-mer frequency, TF over GST control)","1.06 fold enrichment (6-mer frequency, TF over GST control)","1.24 fold enrichment (6-mer frequency, TF over GST control)","1.07 fold enrichment (6-mer frequency, TF over GST control)"
ATCCCC,"1.47 fold enrichment (6-mer frequency, TF over GST control)","1.46 fold enrichment (6-mer frequency, TF over GST control)","1.35 fold enrichment (6-mer frequency, TF over GST control)","1.52 fold enrichment (6-mer frequency, TF over GST control)","1.5 fold enrichment (6-mer frequency, TF over GST control)","1.46 fold enrichment (6-mer frequency, TF over GST control)","1.39 fold enrichment (6-mer frequency, TF over GST control)","1.39 fold enrichment (6-mer frequency, TF over GST control)","1.2 fold enrichment (6-mer frequency, TF over GST control)"
ACTAAA,"1.26 fold enrichment (6-mer frequency, TF over GST control)","1.22 fold enrichment (6-mer frequency, TF over GST control)","1.34 fold enrichment (6-mer frequency, TF over GST control)","1.3 fold enrichment (6-mer frequency, TF over GST control)","1.32 fold enrichment (6-mer frequency, TF over GST control)","1.21 fold enrichment (6-mer frequency, TF over GST control)","1.32 fold enrichment (6-mer frequency, TF over GST control)","1.28 fold enrichment (6-mer frequency, TF over GST control)","1.34 fold enrichment (6-mer frequency, TF over GST control)"
CTAGTT,"1.37 fold enrichment (6-mer frequency, TF over GST control)","1.4 fold enrichment (6-mer frequency, TF over GST control)","1.42 fold enrichment (6-mer frequency, TF over GST control)","1.3 fold enrichment (6-mer frequency, TF over GST control)","1.31 fold enrichment (6-mer frequency, TF over GST control)","1.23 fold enrichment (6-mer frequency, TF over GST control)","1.34 fold enrichment (6-mer frequency, TF over GST control)","1.48 fold enrichment (6-mer frequency, TF over GST control)","1.21 fold enrichment (6-mer frequency, TF over GST control)"
TCGTTT,"1.13 fold enrichment (6-mer frequency, TF over GST control)","1.21 fold enrichment (6-mer frequency, TF over GST control)","1.28 fold enrichment (6-mer frequency, TF over GST control)","1.15 fold enrichment (6-mer frequency, TF over GST control)","1.15 fold enrichment (6-mer frequency, TF over GST control)","1.22 fold enrichment (6-mer frequency, TF over GST control)","1.2 fold enrichment (6-mer frequency, TF over GST control)","1.18 fold enrichment (6-mer frequency, TF over GST control)","1.05 fold enrichment (6-mer frequency, TF over GST control)"
ATGACG,"1.28 fold enrichment (6-mer frequency, TF over GST control)","1.44 fold enrichment (6-mer frequency, TF over GST control)","1.37 fold enrichment (6-mer frequency, TF over GST control)","1.29 fold enrichment (6-mer frequency, TF over GST control)","1.34 fold enrichment (6-mer frequency, TF over GST control)","1.21 fold enrichment (6-mer frequency, TF over GST control)","1.32 fold enrichment (6-mer frequency, TF over GST control)","1.43 fold enrichment (6-mer frequency, TF over GST control)","1.39 fold enrichment (6-mer frequency, TF over GST control)"
